Measured values: article PMC7826789 (International Journal of Molecular Sciences, 2021)

Key:
Conditions in all cases: Compound Concentration (nM):1000
PAK1 = system: PAK1
PAK2 = system: PAK2
PAK3 = system: PAK3
PAK4 = system: PAK4
PAK6 = system: PAK6
PAK7 = system: PAK7
PCTK1 = system: T1, PCTK1
T1 construct: gene CDK16

PCTK2 = system: T2, PCTK2
T2 construct: gene CDK17

PCTK3 = system: T3, PCTK3
T3 construct: gene CDK18

PDGFRA = system: PDGFRA
PDGFRB = system: PDGFRB
PDPK1 = system: PDPK1
PFCDPK1(P.falciparum) = system: T4, PFCDPK1(P.falciparum)
T4 construct: gene CDPK1

PFPK5(P.falciparum) = system: T5, PFPK5(P.falciparum)
T5 construct: gene MAL13P1.279

PFTAIRE2 = system: T6, PFTAIRE2
T6 construct: gene CDK15

PFTK1 = system: T7, PFTK1
T7 construct: gene CDK14

PHKG1 = system: PHKG1
PHKG2 = system: PHKG2
PIK3C2B = system: PIK3C2B
PIK3C2G = system: PIK3C2G
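Further: KINOMEscan scanMAX binding as percent activity remaining versus control; lower means stronger binding.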

Row | Structure (SMILES) | Percent Control (PAK1) | Percent Control (PAK2) | Percent Control (PAK3) | Percent Control (PAK4) | Percent Control (PAK6) | Percent Control (PAK7) | Percent Control (PCTK1) | Percent Control (PCTK2) | Percent Control (PCTK3) | Percent Control (PDGFRA) | Percent Control (PDGFRB) | Percent Control (PDPK1) | Percent Control (PFCDPK1(P.falciparum)) | Percent Control (PFPK5(P.falciparum)) | Percent Control (PFTAIRE2) | Percent Control (PFTK1) | Percent Control (PHKG1) | Percent Control (PHKG2) | Percent Control (PIK3C2B) | Percent Control (PIK3C2G)
1 | COc1cc(/C=N/Nc2ncnc3[nH]ncc23)ccc1O [GW578748X] | 100% | 97% | 58% | 100% | 100% | 100% | 100% | 100% | 100% | 7.6% | 38% | 83% | 18% | 100% | 96% | 100% | 100% | 88% | 72% | 51%
2 | O=C1Nc2ccc(C(=O)c3ccco3)cc2C1=Cc1cc(Cl)c(O)c(Cl)c1 [GW406108X] | 100% | 80% | 100% | 100% | 80% | 100% | 100% | 100% | 91% | 79% | 88% | 97% | 9.5% | 93% | 100% | 89% | 100% | 70% | 12% | 39%
3 | COC(=O)Nc1nc2ccc(Oc3ccc(NC(=O)Nc4cc(C(F)(F)F)ccc4F)cc3)cc2s1.Cl [GW693917A] | 100% | 100% | 43% | 100% | 82% | 91% | 74% | 72% | 78% | 11% | 0.1% | 95% | 77% | 77% | 27% | 56% | 100% | 90% | 100% | 87%
4 | COc1cc2ncn(-c3cc(O[C@H](C)c4ccccc4Cl)c(C(N)=O)s3)c2cc1OC [GSK237701A] | 98% | 93% | 7.6% | 93% | 88% | 100% | 90% | 100% | 100% | 24% | 12% | 90% | 75% | 57% | 60% | 100% | 100% | 79% | 12% | 78%
5 | CC1=C(C(=O)Nc2ccc3[nH]ncc3c2)C(c2ccc3ccccc3c2)CC(=O)N1 (stereo not shown) [GSK270822A] | 85% | 93% | 79% | 85% | 89% | 83% | 89% | 100% | 96% | 100% | 74% | 100% | 66% | 70% | 60% | 64% | 100% | 100% | 92% | 79%
